In paper PMC11024108:

target: Stress-70 protein, mitochondrial (UniProt P38646); experiment: cross-link between two proteins; cross-linking mass spectrometry

V-type proton ATPase subunit D, P57746, sequence (P57746 whole entry): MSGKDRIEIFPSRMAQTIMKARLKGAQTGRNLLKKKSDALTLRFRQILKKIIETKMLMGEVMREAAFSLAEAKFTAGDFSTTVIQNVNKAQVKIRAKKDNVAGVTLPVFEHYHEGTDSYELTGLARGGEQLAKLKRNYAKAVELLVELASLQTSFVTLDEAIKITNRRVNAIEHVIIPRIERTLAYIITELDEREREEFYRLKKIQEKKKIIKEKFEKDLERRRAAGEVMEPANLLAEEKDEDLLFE

Listed as a hit, yes:
Pyrroline-5-carboxylate reductase 1, mitochondrial, P32322
Mitochondrial import inner membrane translocase subunit TIM44, O43615
Electron transfer flavoprotein subunit beta, P38117

target: V-type proton ATPase 116 kDa subunit a 1 (UniProt Q9Z1G4); experiment: as above
Sequence (Q9Z1G4 whole entry): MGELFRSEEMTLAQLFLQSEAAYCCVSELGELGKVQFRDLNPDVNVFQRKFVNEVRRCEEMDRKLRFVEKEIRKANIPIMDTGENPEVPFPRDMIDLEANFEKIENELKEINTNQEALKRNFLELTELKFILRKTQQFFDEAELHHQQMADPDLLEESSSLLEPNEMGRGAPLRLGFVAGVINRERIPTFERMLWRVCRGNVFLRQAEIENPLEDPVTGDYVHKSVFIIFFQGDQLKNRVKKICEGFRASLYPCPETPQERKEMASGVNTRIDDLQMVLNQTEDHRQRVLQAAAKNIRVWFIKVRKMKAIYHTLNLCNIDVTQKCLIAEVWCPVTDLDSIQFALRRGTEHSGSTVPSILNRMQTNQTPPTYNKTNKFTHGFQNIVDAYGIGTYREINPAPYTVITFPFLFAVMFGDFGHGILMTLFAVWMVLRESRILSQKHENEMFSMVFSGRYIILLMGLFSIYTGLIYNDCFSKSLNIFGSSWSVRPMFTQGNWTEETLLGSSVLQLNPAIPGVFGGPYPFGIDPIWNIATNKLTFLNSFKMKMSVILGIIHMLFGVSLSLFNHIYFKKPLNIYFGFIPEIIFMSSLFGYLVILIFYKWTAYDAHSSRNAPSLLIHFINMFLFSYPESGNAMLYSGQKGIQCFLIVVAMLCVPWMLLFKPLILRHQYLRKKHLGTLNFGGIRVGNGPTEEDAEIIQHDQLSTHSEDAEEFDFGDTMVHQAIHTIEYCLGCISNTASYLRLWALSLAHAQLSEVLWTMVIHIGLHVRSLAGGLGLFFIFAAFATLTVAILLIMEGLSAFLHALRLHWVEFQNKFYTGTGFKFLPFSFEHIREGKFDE

Listed as a hit, yes:
V-type proton ATPase subunit S1, Q9R1Q9
V-type proton ATPase subunit H, Q8BVE3
Vesicle-associated membrane protein 1, Q62442

target: V-type proton ATPase subunit B, brain isoform (UniProt P62814); experiment: as above
Sequence (P62814 whole entry, canonical isoform): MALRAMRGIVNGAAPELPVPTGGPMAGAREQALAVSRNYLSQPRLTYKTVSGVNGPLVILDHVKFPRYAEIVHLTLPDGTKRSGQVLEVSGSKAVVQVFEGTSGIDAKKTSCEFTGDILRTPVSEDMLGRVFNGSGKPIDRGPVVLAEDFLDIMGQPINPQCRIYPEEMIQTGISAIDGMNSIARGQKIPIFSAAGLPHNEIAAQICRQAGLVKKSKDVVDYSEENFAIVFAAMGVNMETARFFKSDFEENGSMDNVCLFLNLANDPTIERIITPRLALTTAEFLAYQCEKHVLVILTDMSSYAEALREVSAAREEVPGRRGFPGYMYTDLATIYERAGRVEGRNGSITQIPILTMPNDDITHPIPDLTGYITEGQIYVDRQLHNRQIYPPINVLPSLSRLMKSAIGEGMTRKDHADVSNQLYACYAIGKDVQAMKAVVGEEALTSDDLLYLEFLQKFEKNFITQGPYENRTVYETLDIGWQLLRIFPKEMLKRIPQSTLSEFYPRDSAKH

Listed as a hit, yes:
V-type proton ATPase subunit D, P57746
V-type proton ATPase catalytic subunit A, P50516
V-type proton ATPase subunit E 1, P50518
